Potency and outcome data for 1 compound are collected here from PubChem BioAssay (NCATS).

Each structure is given as a SMILES string. Unmarked numbers belong to inactive results. Records with an inconclusive call do not appear. The source made the active and inactive calls. Unless noted, calls follow the shape of the dose curve; as a rule, active = well fitted curve in the direction sought with a large enough effect; inconclusive = small, poorly fitted or top-dose-only effect, or another doubt; inactive = no such curve, though single readings can be large; an effect the other way counts as inactive or inconclusive.

Experiment [1] is described as follows: Cell Viability - BJ (AID 421; calls by dose curve;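 also: potency is read from the fitted curve at half-maximal effect; cells exposed to compound for 40 hours at 37 °C before readout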). The note with it: BJ fibroblast viability, qHTS. Put shortly:
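Cytotoxicity in human BJ foreskin fibroblasts is scored as loss of cellular ATP after a 40-hour exposure, measured by luciferase luminescence. Controls are DMSO and 100 uM tamoxifen.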
(qHTS replaces the single test concentration by a dilution series.)

The nature of experiment [2]: Cell Viability - Jurkat (AID 426;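 active = dose-dependent loss of cell ATP signal giving a full or clear fitted curve, ranked by lower potency value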; also: potency is read from the fitted curve at half-maximal effect). Particulars: qHTS. The gist of the method:
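qHTS, 1536-well; Jurkat E6-1, 5000 cells/well, complete medium; cpd 40 hr, 37 °C; CellTiter-Glo 20 min RT; luminescence. AC50 by Hill fit.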

The nature of experiment [3]: Cell Viability - Hek293 (AID 427;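 active = compounds whose dose-response curve shows a full or clear partial loss of cell viability, called from curve shape rather than a numeric limit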;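 also: potency is read from the fitted curve at half-maximal effect; cells exposed to compound for 40 hours at 37 °C before reading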). The note with it: qHTS. The gist of the method: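 qHTS, human embryonic kidney (adenovirus-transformed) cells; 40 hr cpd, 37 °C; CellTiter-Glo ATP luminescence. Norm: DMSO = 0, 100 uM tamoxifen = 100% inhibition. Hill-fit AC50.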
A short description of experiment [4]: Cell Viability - MRC5 (AID 434; calls by dose curve;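 also: potency is read from the fitted curve at half-maximal effect; potency reflects cytotoxicity seen as loss of intracellular ATP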). The note with it: MRC5 lung fibroblast viability, qHTS. The gist of the method:
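MRC5 normal human lung fibroblasts (1500/well) were treated with compounds for 40 hr at 37 °C in complete medium, and viable cells were measured as intracellular ATP by CellTiter-Glo luminescence. AC50 came from Hill fits, normalized to DMSO and 100 uM tamoxifen.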

The target of experiment [5] is Mitogen-activated protein kinase 10 (Mus musculus) (UniProt Q61831). Description: JNK3 AlphaScreen Assay (AID 530; active = well fitted curve in either direction with a large enough effect, not every such curve was filed as active;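 also: kinase came from lysate of stimulated human HepG2 cells; signal reports phosphorylation of biotinylated GST-cJun 1-79 at Ser73 with 10 µM ATP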). Put shortly:
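Inhibitors reduce antibody binding to phosphorylated biotin-cJun, lowering AlphaScreen luminescence. Lysates from HepG2 cells pre-activated by IL-1beta plus TNF-alpha supplied JNK3; compounds were titrated.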
(In general: In Alpha technology, singlet oxygen from a donor bead excites a nearby acceptor bead.)

The nature of experiment [6]: Cell Viability - N2a (AID 540). Also: potency is read from the fitted curve at half-maximal effect; nearly all actives have a fitted effect of over 45% in size. The note with it: N2a mouse neuroblastoma cell viability; activity change, negative = cytotoxicity: at 92.2 µM (top of the series). Put shortly:
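Luminescent ATP signal (CellTiter-Glo, 20 min at room temperature) served as the viability read-out after N2a cells were treated with compounds for 40 hours at 37 °C. Concentration-response data were fitted to the Hill equation for AC50.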

Experiment [7] in a line: Cell Viability - NIH 3T3 (AID 541). Also: potency is read from the fitted curve at half-maximal effect; nearly all actives have a fitted effect of over 25% in size. The note with it: NIH 3T3 cell viability, qHTS; activity change, negative = cytotoxicity: at 92.2 µM (top of the series). Put shortly: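 Luminescent ATP signal (CellTiter-Glo) served as the viability read-out after NIH 3T3 cells were exposed to compounds over a concentration range for 40 hr at 37 °C. Hill-equation modelling of concentration-response data gave AC50.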

Experiment [8] can be described thus: Cell Viability - HUV-EC-C (AID 542). Also: nearly all actives have a fitted effect of over 35% in size. Put shortly:
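qHTS cytotoxicity: HUV-EC-C, 1000 cells/well, 5 hr settle, compound 40 hr 37 °C, CellTiter-Glo, luminescence. AC50 via Hill equation.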

The nature of experiment [9]: Cell Viability - H-4-II-E (AID 543). Also: potency is read from the fitted curve at half-maximal effect; nearly all actives have a fitted effect of over 35% in size. Put shortly:
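Luminescent ATP signal (CellTiter-Glo) served as the viability read-out, with cytotoxicity seen as a concentration-dependent ATP drop. Cells were treated for 40 hours in complete medium. AC50 values derive from Hill-equation modelling.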

The nature of experiment [10]: Cell Viability - SH-SY5Y (AID 544). Also: potency is read from the fitted curve at half-maximal effect; nearly all actives have a fitted effect of over 55% in size. Particulars: SH-SY5Y neuroblastoma cell viability; viability change, negative = cytotoxic: at 92.2 µM (top of the series). Put shortly:
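Luminescent ATP read-out (CellTiter-Glo) measures loss of viable SH-SY5Y neuroblastoma cells after 40 hr compound exposure at 37 °C. AC50 values derive from standard Hill modelling of qHTS concentration-response data.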

Experiment [11] is described as follows: Cell Viability - Renal Proximal Tubule (AID 545). Also: potency is read from the fitted curve at half-maximal effect; nearly all actives have a fitted effect of over 40% in size. The note with it: renal proximal tubule cells viability; activity change, negative = cytotoxicity: at 91.7 µM (top of the series) unless noted. Put shortly: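 Viability taken as intracellular ATP (CellTiter-Glo luminescence) after 40 hr, 37 °C compound treatment of primary proximal tubule cells from rat kidney, 1000 cells/well; Hill-equation fits of qHTS concentration-response data gave AC50.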

Experiment [12] is described as follows: Cell Viability - Mesenchymal (AID 546).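 Also: potency is read from the fitted curve at half-maximal effect; cells exposed to compound for 40 hours before reading.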 The note with it: mesenchymal cells viability, qHTS; activity change, negative = cytotoxicity: at 91.7 µM (top of the series). The gist of the method:
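Normal human renal glomerulus-derived kidney mesenchymal cells, 1000 per well in complete medium, were treated with compounds for 40 hr at 37 °C. Viability was read as intracellular ATP by CellTiter-Glo luminescence; AC50 values came from Hill-equation fits of qHTS concentration-response data.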

Experiment [13] in a line: Cellular Toxicity (caspase-3) HepG2 (AID 654).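 Also: cells exposed to compound for 16 hours before reading.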 Put shortly:
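Cells plated 5 hr at 37 °C, compound added, incubated 16 hr at 37 °C. Caspase-Glo 3/7 reagent followed, 20 min at room temperature, then luminescence read. Activation scored as signal increase; AC50 from Hill fit.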

Experiment [14] is described as follows: Cellular Toxicity (caspase-3) HUV-EC-C (AID 656). The gist of the method: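 Luminescent Caspase-Glo 3/7 readout after 16 h, 37 °C compound exposure of HUV-EC-C endothelial cells, 1000 per well, complete medium. AC50 derived by Hill fitting, with DMSO as baseline and 100 uM tamoxifen as full activation.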
Experiment [15] is described as follows: Cellular Toxicity (caspase-3) SHSY5Y (AID 657). Put shortly: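 Luminescent Caspase-Glo 3/7 read-out, 1 hr room temperature, follows 16 hours of compound treatment of SH-SY5Y cells at 37 °C. Normalization: DMSO basal, 10 uM staurosporine as 100%; AC50 values from Hill-equation concentration-response fits.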
Experiment [16] in a line: Cellular Toxicity (caspase-3) BJ (AID 658). Put shortly:
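Luminescent aminoluciferin-substrate cleavage reports caspase 3/7 activity in normal human BJ fibroblasts after 16 hr compound exposure at 37 °C. Normalized to DMSO (basal) and 10 uM staurosporine (100%); AC50 from Hill fit of concentration-response.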

The nature of experiment [17]: Cellular Toxicity (caspase-3) MRC-5 (AID 659). Put shortly: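 Luminescence from caspase-cleaved aminoluciferin substrate (Caspase-Glo 3/7, 1 hr RT) reports caspase 3/7 activity in MRC-5 lung fibroblasts after 16 hr compound exposure. Normalized to DMSO basal and 10 uM staurosporine as 100%; AC50 from Hill fits.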
A short description of experiment [18]: Cellular Toxicity (caspase-3) Mesangial (AID 660).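 Also: combined caspase 3 and 7 activity read by Caspase-Glo luminescence; cells exposed to compound for 16 h before the caspase read.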 The note with it: Potency: caspase-3 activation. The gist of the method:
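Mesangial cells, 1000/well, 5 h settle at 37 °C; compound 16 h, 37 °C; Caspase-Glo 3/7 reagent 20 min RT; luminescence. Norm.: DMSO = 0%, tamoxifen 100 uM = 100%. AC50, Hill fit.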

Turning to `CN(C)c1ccc(N=O)cc1`, the Potency in [1] was over 92 µM; in experiment [2], 2.5 µM (active); in experiment [3] it was 47.4 µM (active); in [4], 42.1 µM (active); in [6], 31.6 µM (active); in experiment [7], 12.6 µM (active). Moreover, the Potency in experiment [9] is 6.31 µM (active); in experiment [10], 1.26 µM (active); in experiment [11], 15.8 µM (active); in experiment [12] it was 31.6 µM (active). Also, the call in [5], in experiment [13], in experiment [14], in experiment [16] and in experiment [17] was inactive. Moreover, the Potency result in [8], in experiment [15] and in experiment [18] was “inactive” each time.
